A selection: hits, their analogues and other compounds. The true share with any hit is near 1.3%.
USP1 inh: USP1/UAF1 (human) deubiquitinase inhibition | O94782 | recombinant USP1/UAF1, Ub-Rhodamine cleavage fluorescence | Potency, µM (top dose mostly 57.1 µM), for inactives: at the top dose activity change, negative = inhibition, actives largely listed as inhibitors | actives 0.23% (n = 390,000) | AID 743255; also: % is scaled to controls: 0 for no effect and ±100 for the full control effect; nearly all actives have a fitted effect of over 60% in size
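Step one: compound is pinned into 1nM USP1/UAF1 in HEPES pH 7.8 buffer with TCEP. Step two: 15 min room-temperature incubation. Step three: Ub-Rho (150nM final) starts cleavage, tracked by fluorescence over six one-minute reads.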
12-LOX inh: blocks human arachidonate 12S-lipoxygenase | purified 12hLO, xylenol orange hydroperoxide absorbance | Potency, µM (top dose mostly 108 µM), inactives show top-dose activity change, negative = inhibition, actives largely listed as inhibitors | actives 1.1% (n = 580,000) | AID 1671190; also: % is scaled to controls: 0 for no effect and ±100 for the full control effect
Target sequence (P18054 whole entry, looked up): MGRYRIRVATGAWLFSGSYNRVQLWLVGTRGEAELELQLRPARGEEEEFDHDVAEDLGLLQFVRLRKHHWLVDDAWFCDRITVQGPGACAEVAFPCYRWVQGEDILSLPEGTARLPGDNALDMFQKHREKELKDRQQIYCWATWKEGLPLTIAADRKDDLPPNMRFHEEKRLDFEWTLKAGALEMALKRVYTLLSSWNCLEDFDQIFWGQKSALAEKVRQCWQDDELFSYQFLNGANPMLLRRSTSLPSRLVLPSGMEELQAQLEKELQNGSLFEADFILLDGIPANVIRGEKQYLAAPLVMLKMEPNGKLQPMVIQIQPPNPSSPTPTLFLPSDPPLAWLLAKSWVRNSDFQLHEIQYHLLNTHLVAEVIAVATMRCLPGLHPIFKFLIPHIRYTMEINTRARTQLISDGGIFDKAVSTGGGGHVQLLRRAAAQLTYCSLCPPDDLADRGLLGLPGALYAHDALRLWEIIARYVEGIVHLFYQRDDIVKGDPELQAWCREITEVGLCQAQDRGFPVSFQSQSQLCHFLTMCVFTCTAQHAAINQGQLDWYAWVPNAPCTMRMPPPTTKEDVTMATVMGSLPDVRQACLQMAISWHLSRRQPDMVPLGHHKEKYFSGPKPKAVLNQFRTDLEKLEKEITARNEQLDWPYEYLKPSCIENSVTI
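Purified human 12hLO at 150 nM in 25 mM Hepes, 0.01% Triton X-100, pH 7.0, preincubated 15 min at room temperature with compound. Reaction started with 40 uM arachidonic acid, 30 min at room temperature. Hydroperoxide measured by Fe-xylenol orange, 573/405 nm absorbance ratio.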
EPAC2 antag: EPAC2 (human) antagonism | Q8WZA2 | EPAC2 GEF exchange of Rap1B-BODIPY-GDP, fluorescence | Potency, µM (series often up to 114 µM), for inactives: top-dose activity, negative = inhibition, hits mostly inhibitors | actives 0.18% (n = 360,000) | AID 720708; also: % is scaled to controls: 0 for no effect and ±100 for the full control effect; nearly all actives have a fitted effect of over 45% in size
EPAC2 ag: activates human EPAC2 exchange factor | EPAC2 activation, biochemical qHTS; response scale: 100% = 6.5 mM cAMP response | Potency, µM (top dose mostly 154 µM), for the others: at the highest dose activation, hits mostly activators | actives 0.079% (n = 360,000) | Q8WZA2; also: nearly all actives have a fitted effect of over 50% in size
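Setup: EPAC2 100 nM, labeled Rap1B complex 250 nM, free GDP 50 uM. Compound titrations pinned in, brief spin, 5 min room temperature incubation. Kinetic fluorescence read over 30 min, normalized to 6.5 mM cAMP.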
EPAC1 ag: agonists of human EPAC1 | O95398 | EPAC1 agonist qHTS, biochemical assay; response scale: 100% = response to 6.5 mM cAMP | Potency, µM (titrated, usually from 154 µM), inactives show top-dose activation, most hits filed as activators | actives 0.073% (n = 360,000); also: nearly all actives have a fitted effect of over 60% in size
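Read-out is the fluorescence drop as BODIPY-GDP leaves Rap1B (480 nm excitation, 540 nm emission), recorded every 5 minutes over 30 minutes. Reactions held 100 nM EPAC1, 250 nM Rap1B–BODIPY-GDP and 50 uM GDP, with 6.5 mM cAMP setting full activation.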
EPAC1 antag: blocks human EPAC1 exchange factor; EPAC1 GEF assay, Rap1b-BODIPY-GDP exchange fluorescence; O95398; actives 0.14% (n = 360,000); Potency, µM (doses to about 115 µM), for the others: top-dose activity change, negative = inhibition, hits mostly inhibitors;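 also: plate controls were vehicle for no effect and positive control for full effect; nearly all actives have a fitted effect of over 50% in size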
* marks the source's active call; other numbers are inactive results; u = inconclusive; x = no result given; ! = a repeat was not active; [ ] = another dose, or the depositor's remark. Calls follow the shape of the dose curve; as a rule, active = well fitted curve in the direction sought with a large enough effect; inconclusive = small, poorly fitted or top-dose-only effect, or another doubt; inactive = no such curve, though single readings can be large; an effect the other way counts as inactive or inconclusive. Potency is read from the fitted curve at half-maximal effect.

SMILES | USP1 inh | 12-LOX inh | EPAC2 antag | EPAC2 ag | EPAC1 ag | EPAC1 antag
CC(NO)C(C)(C)NO (centres undefined) | -13% | 22µM*! | 5% | 8% | 6% | -5%
CNC(=O)CCn1ncc2cc(OC3CCc4cccc(-c5ccccc5F)c43)ccc21 (centres undefined) | x | -20%[176 µM] | x | x | x | x
Cc1ccc(C)c(C(=O)COC(=O)COc2ccc(C3SCCCS3)cc2)c1 | x | 10% | x | x | x | x
CCOC(=O)C(=NC(C)CC)NNc1ccc(Br)cc1 (centres undefined) | -22% | 28µM* | -22% | 7% | -2% | -14%
CN(C)C(=S)Nc1ccc([N+](=O)[O-])cc1 | -16% | -30% | 10% | -5% | -5% | -10%
S=c1[nH]c(-c2ccccc2)cn1/N=C/c1cccnc1 | -11% | u | -4% | 0% | -7% | -8%
CCOC(=O)c1c(NC(=O)C2=C(C)NC(=S)NC2c2ccc(C)cc2)sc(C)c1C (centres undefined) | -13% | 18µM* | -4% | 1% | -6% | -15%
C[n+]1c(-c2ccccc2)cc2c(=Cc3ccccc3)c3ccccc3n21 | 4µM* | u | 2% | 14% | 8% | 0%
CCSc1ccccc1C(=O)Nc1ccc([N+](=O)[O-])cc1OC | -5% | 40µM* | -1% | 11% | 12% | -12%
S=C(Nc1cccc2ccccc12)Nc1cccc2ccccc12 | -22% | -23% | 8% | 1% | -3% | 9%
C/C(=N\Nc1ccc(F)cc1F)c1ccccc1O | -16% | u | -19% | 11% | 5% | -22%
CCCCOc1ccc(NC(=O)Cc2ccccc2)c2cccnc12 | x | 16% | x | x | x | x
COc1ccc(/C=N/NC(N)=S)cc1 | -3% | 25µM* | 4% | 5% | -2% | 2%
O=C(CCc1ccco1)Nc1ccc(N2CCOCC2)cn1 | x | -37% | x | x | x | x
S=C(NCc1ccc2[nH]c3c(c2c1)CCCC3)Nc1ccccc1 | -13% | 40µM* | -13% | 6% | 9% | u
COc1ccc(CNc2nc3ccccc3n2C)c(OC)c1 | -9% | 62% | -4% | 9% | 4% | 1%
Cc1ccccc1OCc1n[nH]c(=S)n1Cc1ccccc1 | -19% | 50µM* | -1% | -3% | 3% | -9%
CCc1ccc2cc3c(cc2n1)C(=O)c1ccccc1-3 | x | 7.9µM* | 6% | -5% | 0% | 7%
O=[N+]([O-])c1cc(-c2ccccc2)cc([N+](=O)[O-])c1O | u | u | 56µM* | 0% | 1% | u
CNC(=S)NNC(=O)c1ccc(Br)s1 | x | 8% | x | x | x | x
COc1ccc(NC(=O)c2cc(-c3ccccc3O)on2)cc1OC | x | 0.63µM* | x | x | x | x
COC(=O)c1c(C)sc(-c2c(-c3ccc(F)cc3)[nH]c3[nH]c(=O)[nH]c(=O)c23)c1O | -12% | 45µM* | x | x | x | x
O=C1OCC(CO)(CO)N=C1NNc1ccccc1[N+](=O)[O-] | -22% | 11µM* | -1% | 0% | -6% | -11%
COc1ccccc1-c1cc(NCc2cnc(C)cn2)ncn1 | x | 5.6µM* | x | x | x | x
Cc1noc(C)c1-c1nccc(NCc2cccnc2)n1 | x | -19% | x | x | x | x
SMILES | USP1 inh | 12-LOX inh | EPAC2 antag | EPAC2 ag | EPAC1 ag | EPAC1 antag
CC1CC1c1ccc(/C=C/C(=O)N(Cc2ccccc2)C2CC2)o1 (centres undefined) | x | 8.9µM* | x | x | x | x
O=C(c1ccccc1)N1CCC(c2nn(-c3ccc(Cl)cc3)c(=O)[nH]2)CC1 | x | 35µM* | x | x | x | x
CCNc1c(NC(=O)NCC(C)C)c(=O)oc2ccccc12 | x | 20% | x | x | x | x
O=C(NC1CCCNC1)C1CCN(c2nc(-c3ccccc3)nc3c2CCC3)CC1 (centres undefined) | x | -17% | x | x | x | x
S=c1[nH]nc(-c2ccc(Cl)cc2)n1-c1ccc(Cl)cc1 | 0% | 10µM* | -15% | 12% | 4% | -15%
O=C(c1ccccc1)c1ccc(OCC(O)CNCc2ccc(Cl)cc2)cc1 (centres undefined) | -6% | 7.1µM* | -3% | 13% | -4% | -3%
CCCCCCC(=O)O | -4% | 1% | -4% | 9% | -8% | -4%
O=C(N/N=C/c1ccc([N+](=O)[O-])o1)c1cn(-c2ccccc2)nc1-c1ccc(Cl)cc1 | -3% | -9% | 7%[57.1 µM] | 9% | -1% | -14%
Cc1ccc(C(=O)C(C)OC(=O)CCc2c[nH]c3ccccc23)cc1 (centres undefined) | x | 0% | x | x | x | x
Cn1nc(C(=O)OCc2nc(N)nc(Nc3ccc(Cl)cc3)n2)c2ccccc2c1=O | x | 60% | x | x | x | x
Cc1ccc(N=CC=C2OC(C)(C)C(C)(C)O2)cc1 | -15% | 35µM* | -1% | 13% | 3% | 11%
Cc1ccc(Cl)c2sc(N3CCN(C(=O)c4ccco4)CC3)nc12 | -25% | 5% | -2% | 0% | 100µM* | -8%
COc1cc(/C=C/C(=O)c2ccc3c(c2)OCCO3)cc(Br)c1OCC(=O)N(C)C | -14% | -10% | -3% | 4% | 15% | 79µM*
Cc1ccc(NC(=S)NCc2ccc3c(c2)cc(C)n3C)c(C)c1 | -26% | 35µM* | -1% | 1% | 5% | -27%
NC(=O)c1c(NC(=O)C2COc3ccccc3O2)sc2c1CCN(Cc1ccccc1)C2 (centres undefined) | u | 366% | 66% | 9% | u | 48%
Cc1cccc(/C=N/Nc2ccc(S(=O)(=O)Nc3cccc(Cl)c3)cc2[N+](=O)[O-])c1 | x | -4% | x | x | x | x
O=C(NCc1ccccc1)C(c1ccccc1F)n1c(=O)c(-c2ccco2)nc2ccccc21 (centres undefined) | x | u | 1% | -1% | -18% | u
CCOC(=O)c1cc2cc(CC)ccc2[nH]1 | x | 0% | x | x | x | x
Cc1cc(/C=C2\SC(=S)NC2=O)c(C)[nH]1 | -24% | u | -21% | 9% | 11% | -22%
COc1cccc(C2c3[nH]c4ccccc4c3CCN2Cc2ncc[nH]2)c1 (centres undefined) | -33% | 9% | 50µM* | 7% | 6% | -4%
CCN(CC)c1cc(Cl)c2nonc2c1N | -2% | u | -20% | 10% | -5% | 9%
NC(=O)[C@H]1C[C@@H](O)[C@H](O)[C@H]2[C@@H]1SC(=Nc1ccc(Cl)cc1)N2CC1CCCCC1 | x | 28µM* | x | x | x | x
N#CC1(NC(=O)CNc2cccc(-c3nnnn3C3CC3)c2)CCCC1 | x | -4% | x | x | x | x
COc1ccc(NC(=O)COc2ccccc2C)c2cccnc12 | x | 10% | x | x | x | x
COc1ccc(Nc2ncc(-c3ccccc3OC)c3c2OCC3)cn1 | x | -5%[176 µM] | x | x | x | x

Screens as filed in PubChem.
